Reference: PubChem BioAssay AID1645882 (National Center for Advancing Translational Sciences (NCATS), 2021)
Where “and” joins values, the source holds several entries; their conditions need not be identical. Equal values may be shown once. Among all 16,000 compounds or so, about 120 (0.75%) were called active. Another 4% or so got no clear call; they are omitted. Calls follow the shape of the dose curve; as a rule, active = well fitted inhibition curve with a large enough effect; inconclusive = small, poorly fitted or top-dose-only effect; inactive = no such curve, though single readings can be large or run the other way. The list comes from a sample in which actives are over-represented; it also holds similar structures and randomly drawn compounds. More than one record can exist for a structure, and the calls need not agree.

Molecular target: Rap guanine nucleotide exchange factor 3 (Homo sapiens) (UniProt O95398)
Test: Validation qHTS for antagonist of cAMP-regulated guanine nucleotide exchange factor 3 (EPAC1); also: nearly all actives have a fitted effect of over 75% in size;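 as to activity change, negative = inhibition: plate controls were DMSO for no effect and ATA control for full effect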
Conditions: EPAC1 Rap1B-BODIPY-GDP exchange, fluorescence; series mostly up to 150 µM; activity change, negative = inhibition: at the top concentration
Outline: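 EPAC1 (100 nM) mixed with 250 nM RAP1B-BODIPY-GDP and 50 uM GDP; compounds in concentration series, 5 min at room temperature. Fluorescence (ex 480/em 540 nm) read every 5 min for 30 min; normalized to ATA control and DMSO.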
Potency is read from the fitted curve at half-maximal effect.

Chain of Rap guanine nucleotide exchange factor 3 (Homo sapiens) (O95398 whole entry, looked up): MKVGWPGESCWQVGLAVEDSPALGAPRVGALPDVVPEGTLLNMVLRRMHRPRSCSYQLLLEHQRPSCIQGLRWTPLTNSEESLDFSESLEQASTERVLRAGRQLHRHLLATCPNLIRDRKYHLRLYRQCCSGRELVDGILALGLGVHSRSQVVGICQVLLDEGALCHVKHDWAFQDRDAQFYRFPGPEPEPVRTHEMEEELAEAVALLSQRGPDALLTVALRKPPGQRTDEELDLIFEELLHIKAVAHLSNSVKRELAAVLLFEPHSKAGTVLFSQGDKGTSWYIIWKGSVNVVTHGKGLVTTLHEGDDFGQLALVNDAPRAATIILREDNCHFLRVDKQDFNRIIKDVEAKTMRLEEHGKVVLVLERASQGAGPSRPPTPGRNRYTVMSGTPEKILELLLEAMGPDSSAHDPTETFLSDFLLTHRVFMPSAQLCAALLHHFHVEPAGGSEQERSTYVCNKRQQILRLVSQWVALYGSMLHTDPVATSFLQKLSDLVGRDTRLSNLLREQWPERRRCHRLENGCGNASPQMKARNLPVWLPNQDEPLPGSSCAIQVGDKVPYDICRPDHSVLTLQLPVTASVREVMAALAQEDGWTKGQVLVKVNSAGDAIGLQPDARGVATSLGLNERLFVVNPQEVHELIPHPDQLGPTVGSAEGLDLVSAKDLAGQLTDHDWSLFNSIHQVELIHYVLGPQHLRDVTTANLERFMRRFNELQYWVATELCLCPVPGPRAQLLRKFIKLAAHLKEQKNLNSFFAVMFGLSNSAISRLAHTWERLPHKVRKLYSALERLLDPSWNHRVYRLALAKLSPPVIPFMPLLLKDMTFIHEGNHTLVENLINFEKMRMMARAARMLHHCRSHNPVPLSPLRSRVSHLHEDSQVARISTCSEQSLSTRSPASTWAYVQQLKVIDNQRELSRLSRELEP

Row | SMILES | activity change, negative = inhibition | Potency
1 | CCCCCCCCCCCCCC[N+](C)(C)C | 19.7% (inactive) | –
2 | CCc1oc2ccccc2c1C(=O)c1cc(Br)c(O)c(Br)c1 | – | 100 µM (active)
3 | COc1cc(C(=O)NS(=O)(=O)c2ccccc2C)ccc1Cc1cn(C)c2ccc(NC(=O)OC3CCCC3)cc12 | – | 89.1 µM (active)
4 | CCC1CN(CCNC(=O)c2cc(C(C)C)nn2C)Cc2cc(OC)ccc2O1 (stereo not drawn) | 4.19% (inactive) | –
5 | C=C1c2cccc(O)c2C(O)=C2C(=O)[C@]3(O)C(O)=C(C(N)=O)C(=O)[C@@H](N(C)C)[C@@H]3[C@@H](O)[C@H]12 | – | 31.6 µM (active)
6 | CC1O[C@@H](O[C@H]2C(Oc3cc(O)c4c(=O)cc(-c5ccc(O)cc5)oc4c3)OC(CO)C(O)C2O)C(O)C(O)C1O (stereo partly drawn) | 8.06% (inactive) | –
7 | COc1ccccc1CCNc1ncnc2sc(C(=O)N3CCCCC3)c(C)c12 | 4.53% (inactive) | –
8 | COc1cc2c(cc1OC)CN(C(=O)[C@@H]1C[C@H](NCc3cn(C)c4ccccc34)CN1C1Cc3ccccc3C1)CC2 | -8.75% (inactive) | –
9 | O=S1(=O)CCO[C@H]2CCCC[C@@H]2N1Cc1ccccc1Br | -3.34% (inactive) | –
10 | Nc1ccc(O)c(C(=O)O)c1 | 0.11% (inactive) | –
11 | O=S(=O)(O)c1cc(I)c(O)c2ncccc12 | 15.7% (inactive) | –
12 | COc1ccc(OC)c(-c2ccnc(-n3ncc(C(=O)N(C)CCc4ccccn4)c3C)n2)c1 | 18.1% (inactive) | –
13 | COc1ccc(-c2nc3cnc(N4CCN(C)CC4)nc3n(-c3ccc(OC)cc3)c2=O)cc1 | 19% (inactive) | –
14 | O=C(O)c1cc(N=Nc2ccc(O)c(C(=O)O)c2)ccc1O | 5.06% (inactive) | –
15 | c1csc(CNc2ncncc2-c2ccoc2)c1 | 7.04% (inactive) | –
16 | CCCCCCCCCCCC[N+](C)(C)Cc1ccccc1 | 0.907% (inactive) | –
17 | COc1ccccc1CCn1c(=O)cnc2cncnc21 | 9.6% (inactive) | –
18 | Cc1ccccc1C1(CC(=O)N2CC3(C)CC2CC(C)(C)C3)CC(=O)N(Cc2cccnc2)C1=O (stereo not drawn) | -2.13% (inactive) | –
19 | COc1cccc(Nc2ncc3nc(-c4ccccc4)c(=O)n(Cc4cccs4)c3n2)c1 | 18.4% (inactive) | –

Row | SMILES | activity change, negative = inhibition | Potency
20 | Cc1cc(C(=O)NCc2nc(-c3ccccc3NC(=O)C3CCCO3)oc2C)nc(C)n1 (stereo not drawn) | 3.75% (inactive) | –
21 | Cc1cc2c(C(C)C)c(O)c(O)c(C=O)c2c(O)c1-c1c(C)cc2c(C(C)C)c(O)c(O)c(C=O)c2c1O | – | 50.1 µM (active) and 39.8 µM (active) and 79.4 µM (active)
22 | CC1(COc2ccc(CC3SC(=O)NC3=O)cc2)CCCCC1 (stereo not drawn) | 12.3% [at 15.3 µM] (inactive) | 35.5 µM (active)
23 | COc1cc(O)c2c(=O)c(O)c(-c3ccc(O)c(O)c3)oc2c1 | -14.1% (inactive) | –
24 | CCC1CN(CCNC(=O)c2ccccc2-n2cccn2)Cc2cc(OC)ccc2O1 (stereo not drawn) | – | inactive
25 | CCN(CC)CCOc1ccccc1OC | 3.14% (inactive) | –
26 | CCC1CN(CC(=O)NC(C)c2c(C)nn(C)c2C)Cc2cc(OC)ccc2O1 (stereo not drawn) | 5.2% (inactive) | –
27 | C[C@@H]1[C@H](c2ccccc2)OCCS(=O)(=O)N1Cc1ccccc1Br | -15.5% (inactive) | –
28 | CN1[C@@H]2CCC[C@@H]1CC(NC(=O)c1nn(C)c3ccccc13)C2 (stereo partly drawn) | 27.2% (inactive) | –
29 | NC(Cc1ccc(O)c(O)c1)C(=O)O (stereo not drawn) | – | 50.1 µM (active)
30 | COc1ccc(SC[C@H](C)CN2CC[C@H](C(C)(C)C)CCC2=O)cc1 | -22.7% (inactive) | –
31 | CC#CCC(C)[C@H](O)/C=C/[C@@H]1[C@H]2c3cccc(CCCC(=O)O)c3O[C@H]2C[C@H]1O (stereo partly drawn) | 7.01% (inactive) | –
32 | CCCCCCCCCCCCN1[C@@H](CC(=O)OC)c2cc(C(F)(F)F)ccc2S1(=O)=O | -0.938% (inactive) | –
33 | C[C@H](CC[C@@H]1OC1(C)C)C1CC[C@H]2[C@@H]3CC=C4C[C@@H](O)CC[C@]4(C)[C@H]3CC[C@]12C (stereo partly drawn) | 14.3% (inactive) | –
34 | Cc1nc(N=Nc2ccc(C(=O)O)cc2)c(COP(=O)(O)O)c(C=O)c1O | -0.558% [at 75.8 µM] (inactive) | –
35 | O=C(Nc1cc(C(=O)Nc2ccc(S(=O)(=O)O)cc2S(=O)(=O)O)cc(C(=O)Nc2ccc(S(=O)(=O)O)cc2S(=O)(=O)O)c1)Nc1cc(C(=O)Nc2ccc(S(=O)(=O)O)cc2S(=O)(=O)O)cc(C(=O)Nc2ccc(S(=O)(=O)O)cc2S(=O)(=O)O)c1 | – | 15.8 µM (active)
36 | COc1ccc(C(=O)N2CCC3(CC2)CN(c2ncccn2)C3)cc1 | 1.47% (inactive) | –
37 | CC(=O)N1CCC2(CC1)CN(c1cccc(-c3ccccc3)c1)C2 | 4.97% (inactive) | –
38 | O=C(O)c1cc2ccccc2c(Cc2c(O)c(C(=O)O)cc3ccccc23)c1O | – | 50.1 µM (active)

Row | SMILES | activity change, negative = inhibition | Potency
39 | CC(C)c1ccc2c(c1)CC[C@@H]1[C@@](C)(CN)CCC[C@]21C | – | inactive
40 | COc1cccc(-c2oc3ccccc3c(=O)c2O)c1 | 2.87% (inactive) | –
41 | Cn1cccc1C(=O)N1CCC[C@@]2(CCN(c3cccc(-c4ccccc4)c3)C2)C1 | 1.7% (inactive) | –
42 | CN(C)c1ccc(/C=C/C=C/c2ccnc3ccccc23)cc1 | 24.3% (inactive) | –
43 | Nc1ncnc2c1nc(Br)n2[C@H]1O[C@H]2COP(=O)(O)O[C@H]2[C@@H]1O | – | 2.51 µM (active)
44 | Cc1cc(O)c(C=O)c(O)c1C(=O)O | -4.66% (inactive) | –
45 | Cc1cc(NC(=O)Nc2ccc(N(C)C)cc2)c2cc(F)cc(F)c2n1 | -16.4% (inactive) | –
46 | COc1ccc(CNc2nc(-c3ccccc3OC)nc3ccccc23)c(OC)c1 | -2.83% (inactive) | –
47 | COCC(=O)Nc1cc(C(=O)N2CCCC(C(N)=O)C2)cc2nc(-c3ccccc3)n(C)c12 (stereo not drawn) | 7.12% (inactive) | –
48 | C[C@]12C[C@H](O)CC(CO)(CO)C1[C@H](O)C[C@@]13CC4[C@@H](CC12)[C@@]4(C)C3 (stereo partly drawn) | 22.1% (inactive) | –
49 | N#C/C(=C\c1ccc(O)c(O)c1)C(=O)NCc1ccccc1 | – | inactive
50 | COc1cccc(Cn2c(=O)c(-c3cc(F)cc(F)c3)nc3cncnc32)c1 | 0.958% (inactive) | –
51 | CC(C)C(N)C(=O)NC(Cc1c[nH]c2ccccc12)C(=O)O (stereo not drawn) | – | inactive
52 | N#C/C(=C\c1ccc(O)c(O)c1)C(=O)NCCCCc1ccccc1 | – | 100 µM (active)
53 | Nc1nc2c(nc(Br)n2C2OC3COP(=O)(O)O[C@@H]3C2O)c(=O)[nH]1 (stereo partly drawn) | 0% [at 75.8 µM] (inactive) | –
54 | CS(=O)(=O)Nc1cccc(-c2nccc(NCc3cccs3)n2)c1 | -14.7% (inactive) | –
55 | CC1CC[C@@]2(C(=O)O)CC[C@]3(C)C(=CCC4[C@@]5(C)CCC(O)C(C)(C)C5CC[C@@]43C)C2C1C (stereo partly drawn) | 4.6% (inactive) | –
56 | CCOc1nc2cccc(C(=O)O)c2n1Cc1ccc(-c2ccccc2-c2nn[nH]n2)cc1 | 9.91% (inactive) | –
57 | CCCCC(CC)COS(=O)(=O)O (stereo not drawn) | -7.64% (inactive) | –
